This note sets out measurements from PubChem BioAssay AID651958 (The Scripps Research Institute Molecular Screening Center, 2012).

SMILES strings stand for the structures. The whole screen tested about 370,000 compounds, of which about 2,000 (0.54%) were called active. For the sample, actives were picked, then their nearest neighbours and some compounds at random. Values without a mark were called inactive. Rule as the data show it: active = inhibition above about 30%; inactive = the rest.

The assay deals with Crimean-Congo hemorrhagic fever virus L polyprotein viral ovarian tumor (vOTU) protease domain. Put plainly: CCHFV vOTU protease inhibitors, primary screen, biochemical, Pep-AMC substrate, fluorescence (AID 651958). Also: 0% = vehicle wells with enzyme and 100% = no enzyme wells. To be noted: at 11.5 µM, hits give high values.
With `Cc1nc2ccccc2c(=O)n1-c1ccc(F)c(NC(=O)c2cccs2)c1`, the inhibition – broadly, the drop in the measured response relative to a control, in per cent – was -0.94%.
For `Cc1cc(OCCN2CCCC2)cc(C(C)C)c1` the value was -8.52%; for `CCN(CC)P(=O)(Oc1cccc(C)c1)N(CC)CC`, 32.4% (active); for `CCCS(=O)(=O)NC(=O)C1(C)CCCN(C(=O)c2cc(C)on2)C1` (centres undefined), -4.97%.
The figure for `COc1cc2c(cc1OC)C(c1cccc([N+](=O)[O-])c1)=NCC2` is 10.7%; for `COCc1[nH][nH]c(=O)c1C=Nc1ccc(F)cc1F` it is 4.69%.
The figure for `CCc1ccc(OCC(=O)NCC(c2ccc(Cl)cc2)N2CCCCC2)cc1` (centres undefined) is 31% (active).
Consider `COC(=O)[C@]1(Cc2ccccc2)N[C@H](CN(C)S(=O)(=O)c2ccc(OC(F)(F)F)cc2)[C@@H]2C(=O)N(Cc3ccccc3)C(=O)[C@@H]21`, for which the inhibition is 3.43%.
For `CCOC(=O)c1ccc(NC(=O)C2CC(=O)Nc3nc4ccccc4n32)cc1` (centres undefined) the value was 19.2%.
The figure for `O=S(=O)(Nc1ccc(O)c2ccccc12)c1ccc(OC(F)(F)F)cc1` is 72.5% (active); for `CC(C)[C@@H](C(=O)O)N(Cc1cccc(CN([C@H](C(=O)O)C(C)C)S(C)(=O)=O)c1)S(C)(=O)=O` it is 1.18%.
The figure for `COc1cccc(CNC(=O)COC(=O)CN2C(=O)NC3(CCCCC3C)C2=O)c1` (centres undefined) is -7.15%; for `Cc1cc(NS(=O)(=O)c2ccccc2)no1` it is -7.1%; for `CC(=O)Nc1ccc(SCC(=O)Nc2ccccc2Oc2ccccc2)cc1` it is -1.09%.
For `O=S(=O)(Cc1noc(-c2ccc(OC(F)(F)F)cc2)n1)c1ccc(F)cc1`, the inhibition is 2.35%.
The figure for `CC1(C)S[C@@H]2[C@H](NC(=O)COc3ccccc3)C(=O)N2C1C(=O)OCc1ccccc1` (some centres undefined) is 3.3%; for `CCCCC(O)(CCCC)C(=O)NN(C(=O)CCl)c1ccccc1` it is 8.68%.
For `Cc1ccc(NS(=O)(=O)c2ccc3c(c2)n(C)c(=O)c(=O)n3C)c(C)c1` the value was 9.52%; for `Cc1ccc(CSc2nc3[nH]ncc3c(=O)[nH]2)cc1`, -0.35%.
Regarding `CC(C)c1ccc(Nc2ncccc2C#N)cc1`, the inhibition was 7.01%.
As to `O=C(OC(C(=O)NC1CCCC1)c1ccc(F)cc1)c1ccno1` (centres undefined), the inhibition is -21.1%.
For `COc1ccc(C(=O)N2CCCC(C(=O)c3ccccc3OC)C2)cc1OC` (centres undefined), the inhibition was 4.28%.
The figure for `CNc1nccc(-c2ccc(Cl)cc2)c1C#N` is -58.4%.
For `Cc1ccc(-n2c(SCC(=O)Nc3cccc4ccccc34)nnc2-c2ccco2)cc1` the value was 7.16%.
The figure for `Cc1ccnc(NS(=O)(=O)c2ccc(NC(=O)c3oc4ccccc4c3C)cc2)n1` is 29.9% (active).
As to `Cc1ccc(OC(=O)c2c(C)nn(-c3ccccc3)c2C)cc1`, the inhibition was -6.31%.
For `COc1ccc(C(C(=O)NC(C)(C)C)N(C(=O)Cn2nnc3ccccc32)c2ccc(C(C)=O)cc2)cc1O` (centres undefined) the value was 21.7%; for `COc1ccc(CN2CCC(C)(Oc3cccc(F)c3)C2)c2ccccc12` (centres undefined), 10%; for `CCOC1=C2CN(S(=O)(=O)c3ccc(C)cc3)[C@H](c3cccs3)C[C@H]2[C@H]2C(=O)N(c3ccccc3)C(=O)[C@H]2C1`, -5.03%.
For `Oc1c(C=Nc2cccc3nsnc23)ccc2ccccc12` the value was 86% (active); for `O=C(CCl)NNc1cccc(Cl)n1`, 2.47%.
The figure for `CCN(CC)C(=O)[C@@H]1C=C2c3cccc4[nH]c(Br)c(c34)C[C@H]2N(C)C1` is 33.8% (active); for `Cc1ccc(OCc2nnc(SC/C=C/c3ccccc3)n2Cc2ccco2)cc1` it is 31.9% (active).
Regarding `Cc1ccc(-c2nnc(SCC(=O)Nc3ccc(Oc4ccccc4)cc3)n2Cc2ccco2)cc1`, the inhibition is 6.1%.
The figure for `Cc1ccc(S(=O)(=O)N2[C@@H](c3ccc(Br)cc3)C(C(=O)O)=C[C@H]2CC2CCCC2)cc1` is 34.2% (active).
For `COc1ccc(/C=N/NC(=O)Cn2cc(C(F)(F)F)ccc2=O)cc1` the value was 4.22%; for `O=C(COC(=O)Cc1c[nH]c2ccccc12)NCCc1ccccc1`, -6.33%.
For `Cc1ccc(S(=O)(=O)N[C@H](CO)C(C)C)cc1` the value was 6.27%; for `CCCS(=O)(=O)NC(=O)C1(C)CCN(C(=O)c2sccc2C)C1` (centres undefined), 47.1% (active); for `CCOC(=O)c1cc2c(=O)[nH]c(C(Cl)(Cl)Cl)nc2o1`, -3.85%.
For the compound `CCCCNS(=O)(=O)c1ccc2nc(SCC(=O)Nc3cc(C)cc(C)c3)[nH]c2c1`, the inhibition was 4.67%.
On to `CCCNC(=O)c1ccc(N2CCC3(CC2)CC(c2ccc(Cl)cc2)=NO3)c([N+](=O)[O-])c1`, for which the inhibition was 5.33%.
Take `CCCCCCN1C[C@@H](O)[C@H](n2cc(COC(=O)c3ccccc3)nn2)C[C@@H]1c1ccc(Cl)cc1`: the inhibition was -5.93%.
The figure for `Cc1oc2c(c1C(=O)N1CCOCC1)C(=O)c1ccccc1C2=O` is 70.8% (active); for `COc1ccc(C(C)=O)cc1CSc1nc2nc(C)cc(C)n2n1` it is -9.62%; for `CC(Oc1cccc(Cl)c1)C(=O)Nc1ccc(S(=O)(=O)Nc2ncccn2)cc1` (centres undefined) it is -1.27%.
The figure for `COC(=O)[C@]12C[C@H](CC(=O)NCc3ccccc3)C(=O)N(CCC3=CCCCC3)C1=C[C@H](C(C)(C)C)O[C@@H]2C` is 24.8%.
Turning to `O=C1C2C3C=CC(C4CC34)C2C(=O)N1/N=C/c1ccc(-c2ccccc2[N+](=O)[O-])o1` (centres undefined), the inhibition was 13.7%.
The figure for `COc1ccc(NC(=O)C[C@H]2C(=O)N(CCc3ccccc3)C[C@@H]2C)cc1` is 29.5% (active); for `CCCCCCCCN1C(=O)[C@@H](CC(=O)NCc2ccc(C)o2)C[C@@]2(C(=O)OC)C1=C[C@H](C(C)(C)C)O[C@@H]2C` it is 17.8%.
For `COc1cccc(CNC(=O)CCC2CCCN(C(=O)c3ccoc3C)C2)c1` (centres undefined) the value was -3.63%.
For `CCCCCCCCNS(=O)(=O)/C=C/c1cc(C)ccc1CNC(=O)OC(C)(C)C` the value was 29.5%; for `COc1cccc(NC(=O)C(=O)c2cn(CC(=O)N3CCOCC3)c3ccccc23)c1`, 40.2% (active); for `CN(CC(=O)Nc1ccccc1F)CC(=O)Nc1ccccc1Br`, -17.7%.
On to `COc1ccc2c(c1)[C@H]1[C@H](CO2)[C@H](c2ccccc2)[C@]2(C)C(=O)Nc3cc(F)c(F)cc3C(=O)N12`, for which the inhibition was 0.66%.
For `Oc1ccc(/C=N/Nc2ccc(C(F)(F)F)cn2)cc1O` the value was 31.3% (active); for `COc1ccc(C(=O)OCC(=O)c2ccc(Cl)s2)c(OC)c1OC`, 7.84%.
The figure for `Cn1cc(CN2CCC(C(O)CCc3ccccc3)CC2)c(-c2ccccc2F)n1` (centres undefined) is -4.04%; for `COc1ccc(-n2nnnc2C(c2cccc3ccccc23)N2CCC(n3c(=O)[nH]c4ccccc43)CC2)cc1` (centres undefined) it is 7.58%; for `CN1CCN(Cc2nc3cc(NC(=O)COc4ccc([N+](=O)[O-])cc4)ccc3n2C)CC1` it is 33.6% (active).
As for `CN1CCN(c2ccncc2S(=O)(=O)N2CCCC2)CC1`, the inhibition was -8.15%.
The figure for `Cc1ccc(NC(=S)N2CCN(c3ncccn3)CC2)cc1C` is 2.37%; for `COc1cc(CCC(=O)OCC(=O)Nc2cccc(S(N)(=O)=O)c2)cc(OC)c1OC` it is -0.39%.
For `Cc1ccccc1CN1CCN(C(=O)c2cccc(F)c2)CC1`, the inhibition was 6.94%.
On to `CN1c2ccc(C=O)c3c(C=O)ccc(c23)N(C)C1(C)C`, for which the inhibition is 65.2% (active).
For `Cc1cc(C(=O)COc2ccccc2[N+](=O)[O-])c(C)n1-c1cccc(S(=O)(=O)N2CCOCC2)c1` the value was 15.2%; for `CCCCC[C@@H]1C=C(C(=O)OCC)[C@H](c2ccccc2)N1S(=O)(=O)c1ccc(C)cc1`, 11%; for `Cc1ccc(N(CCC(=O)O)S(=O)(=O)c2cccc(C(F)(F)F)c2)cc1`, -2.86%.
For `O=C1C(Cl)=C(Oc2ccccc2)C(=O)c2ccccc21` the value was 6.2%; for `CCN(C[C@H]1N[C@@](CC)(C(=O)OC)[C@H]2C(=O)N(Cc3ccccc3)C(=O)[C@@H]12)S(=O)(=O)c1ccccc1`, 6.5%; for `COc1ccc(Br)cc1S(=O)(=O)N1CCN=C1C`, -6.47%.
The figure for `CCCc1ccc(OCC(O)CN2CCN(CCO)CC2)cc1` (centres undefined) is -10.8%; for `CCN(CC(=O)NCc1cccs1)c1nnnn1-c1ccccc1` it is -6.07%; for `CC(C)c1c(CN(C)C(C)Cc2ccccc2)n(C)n(-c2ccccc2)c1=O` (centres undefined) it is 3.82%.
In the case of `N#C/C(=C\c1ccccc1)c1n[nH]c(Cn2cncn2)n1`, the inhibition was 4.11%.
The figure for `CCCn1c(N)c(C(=O)CSc2nnc(Cc3cccs3)n2C2CC2)c(=O)[nH]c1=O` is -3.09%; for `Cc1ccc(-n2c(SCC(=O)Nc3cccc4ccccc34)nnc2-c2ccccn2)cc1` it is -2.55%.
The figure for `Cc1ccc(NC(=O)CN(C)Cc2ccc(F)cc2)c([N+](=O)[O-])c1` is -3.76%.
For `Oc1ccc(CNc2ccccc2O)cc1` the value was 37% (active); for `CC(C)(C)NC(=O)C(c1ccco1)N(Cc1ccc2c(c1)OCO2)C(=O)Cn1nnc2ccccc21` (centres undefined), 5.93%; for `CCOC(=O)[C@]12CCC=C1N(Cc1ccco1)C(=O)[C@H](CC(=O)NCc1cccc(C(F)(F)F)c1)C2`, 15.5%.
As to `Cc1cc(C(=O)N/N=C/c2ccc(O)c([N+](=O)[O-])c2)c(C)n1-c1ccc(F)cc1`, the inhibition was 45.6% (active).
For `Cn1cccc1C(=O)NC(=O)COC(=O)Cc1coc2ccc3ccccc3c12` the value was 5.02%; for `CCCCCCCNc1nc(Cl)nc(NCCO)n1`, 12.8%.
